Among all 320,000 compounds or so, about 22,000 (6.9%) were called active. Another 27% or so got no clear call; they are omitted. The entries come from a sample that favours actives as a whole. A call without a number means that no potency is given here. Values without a mark were called inactive. The call rests on the fitted dose curve; in most records, active means well fitted inhibition curve with a large enough effect; inconclusive means small, poorly fitted or top-dose-only effect, or another doubt; inactive means no such curve, though single readings can be large or run the other way.
assay: Primary qHTS for delayed death inhibitors of the malarial parasite plastid, 96 hour incubation; conditions: P. falciparum luciferase reporter growth; series mostly up to 28.7 µM
In short: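 Luminescence readout: decreased luciferase signal marks inhibited growth of reporter-expressing P. falciparum in infected red cells (2% hematocrit, 0.05% parasitemia final), exposed to compound two generations (96 h, 37 C, 5% CO2).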
Potency means the concentration at half of the fitted maximal effect.

SMILES | Potency | activity change, negative = inhibition
COc1ccccc1C(=O)N/C(=C/c1ccco1)C(=O)Nc1ccc(C(=O)O)cc1 | inactive | 
COCCn1c(SCC(=O)Nc2ccccc2F)nc2c(c1=O)SCC2 | 14.7 µM (active) | 
NS(=O)(=O)c1ccc(CNC(=O)c2cccc(Oc3ccccc3)c2)cc1 | inactive | 
Cc1nc(Cl)c2oc3ccccc3c2n1 | inactive | 
COc1cc(C)c(C)cc1S(=O)(=O)N1CCCc2ccccc21 | inactive | 
O=C(NC1CCN(S(=O)(=O)c2ccc(F)cc2)CC1)c1ccccc1 | inactive | 
CCc1cccc(C)c1NS(=O)(=O)c1cc(Br)cnc1N | inactive | 
Cc1nn(CC(=O)NC2CCCCC2)c(=O)c2cccn12 | inactive | 
Cc1c(C(=O)N2CCCc3ccccc32)sc2nc(-c3ccccc3)cn12 | inactive | 
Cc1ccc(-n2c(N)c(C(=O)N3CCOCC3)sc2=S)c(C)c1 | inactive | 
Cn1c(=O)c2c(SCC(=O)N3CCOCC3)nc(C3CC3)nc2n(C)c1=O | inactive | 
N#Cc1c(C(F)(F)F)cc(-c2ccccc2)nc1SCC(=O)N1CCOCC1 | inactive | 
CC(C)(C)C(=O)CN1C2=NCCN2c2ccccc21 | inactive | 
O=C(Cc1c[nH]c2ccccc12)OCCOC(=O)Cc1c[nH]c2ccccc12 | 5.22 µM (active) | 
CCCCC(=O)N/N=C(\C)CC(=O)Nc1cc(Cl)ccc1OC | inactive | 
CN(c1ccccc1)S(=O)(=O)c1ccc2[nH]c(=O)[nH]c2c1 | inactive | 
NC(=O)C1CCN(C(=O)c2ccc3c(=O)n(Cc4cccc(Br)c4)c(=S)[nH]c3c2)CC1 | inactive | 
COC(=O)C1=CO[C@@H](O[C@@H]2O[C@H](CO)[C@@H](O)[C@H](O)[C@H]2O)C2C1C[C@H](O)[C@@H]2C (stereo partly specified) | inactive | 
O=C(NCCCn1ccnc1)/C(=C\c1ccccc1F)NC(=O)c1ccccc1 | inactive | 
COc1ccc(CNC(=O)CCC(=O)Nc2nnc(C(C)C)s2)cc1 | inactive | 
CCOC(=O)C1(Cc2cccc(OC)c2)CCCN(C(=O)CCSC)C1 (stereo unspecified) | 0.37 µM (active) | 
COc1ccccc1OCCC(=O)OCC(=O)NCc1ccccc1 | inactive | 

SMILES | Potency | activity change, negative = inhibition
COc1cccc(NC(=O)CSc2nnc(-c3cccnc3)o2)c1 | inactive | 
CN1CCN(Cc2c(C(=O)N3CCc4ccccc4C3)nc3ccc(Cl)cn23)CC1 | inactive | 
CS(=O)(=O)C1=NN2C(=N)/C(=C\c3ccc(OCCOc4ccccc4)cc3)C(=O)N=C2S1 | inactive | 
COC(=O)c1ccc(NC(=O)CSc2nc(N)c(NC(=O)c3ccc(Br)o3)c(=O)[nH]2)cc1 | inactive | 
O=C(Nc1cccc([N+](=O)[O-])c1)N1CCc2ccccc2C1 | inactive | 
Cn1c2ccccc2c2cc(/C=C(\NC(=O)c3ccccc3)C(=O)NCC(=O)O)ccc21 | inactive | 
COc1ccc(-c2ccc(OC(=O)NC3CCS(=O)(=O)C3)cc2)cc1 (stereo unspecified) | inactive | 
Cc1ccc2c(c1)C1CN(C)CCC1N2C(=O)c1ccccc1NS(=O)(=O)c1ccc(F)cc1C (stereo unspecified) | 9.28 µM (active) | 
NC(=O)c1ccc(-c2csnn2)cc1 | inactive | 
COc1ccc(-c2c(NC(=O)c3ccco3)oc3ccc(Cl)cc3c2=O)cc1 | inactive | 
C=CC(COCc1ccccc1)N(Cc1ccccc1)S(=O)(=O)c1ccccc1Br (stereo unspecified) | 9.28 µM (active) | 
COc1ccc(-c2cn[nH]c2-c2ccc(OC)cc2)cc1 | inactive | 
COc1ccc(-c2cc(C(=O)NCCCn3ccnc3)no2)cc1 | 8.28 µM (active) | 
O=C(CN1C(=O)COc2ccc(Cl)cc21)Nc1ccc(N2CCOCC2)cc1 | inactive | 
Cc1nc(SCC(=O)N2CCc3ccccc3C2)c2c(C)c(C)sc2n1 | inactive | 
CC(=O)NCCC(=O)Nc1nc(-c2ccc3c(c2)OCCO3)cs1 | inactive | 
C[C@@H](Nc1nc(-c2ccccc2)nc2c1oc1ccccc12)C(=O)O | inactive | 
CCCCn1c(SCC(=O)N2CCOCC2)nc2c1c(=O)n(C)c(=O)n2C | 11.7 µM (active) | 
CC(=O)c1sc(NC(=O)CCCOc2ccccc2C)nc1C | inactive | 
Cc1nc(C)c(-c2csc(NCCc3ccccc3)n2)s1 | inactive | 
CC(C)CC(=O)N1CCN(Cc2cccc(Cl)c2)CC1 | inactive | 
Cc1ccc(-c2nnc(Nc3ccc(C(=O)N(C)C)cc3)c3ccccc23)cc1S(N)(=O)=O | inactive | 

SMILES | Potency | activity change, negative = inhibition
COc1ccc(C(=O)NCc2nnc(SCCOc3ccccc3)n2C)cc1 | inactive | 
Clc1ccc(C2=CSC3=Nc4cccc5cccc(c45)N23)cc1 | 3.7 µM (active) | 
COc1cc(NC(=O)CCS(=O)(=O)c2ccc3c(c2)oc(=O)n3C)cc(OC)c1 | 1.47 µM (active) | 
Cc1ccc(S(=O)(=O)/N=C(\N)c2ccc(F)cc2)cc1 | inactive | 
CC(C)[C@H](NC(=O)OCc1ccccc1)C(=O)OCc1ccccc1 | inactive | 
O=S(=O)(c1cccc(-c2nnc(SC(F)F)n2-c2ccccc2)c1)N1CCCCC1 | 7.38 µM (active) | 
Cc1cccc2c1cnn2C(=O)CCC(=O)NC1CCCCC1 | 13.1 µM (active) | 
Clc1cccc(CN2COc3c(cc(Cl)c4cccnc34)C2)c1 | 0.329 µM (active) | 
O=C(COC(=O)c1ccc2ncsc2c1)Nc1ccc(Cl)cc1 | inactive | 
Cn1c2ccccc2c2c(C(=O)N3CCN(c4ccc(F)cc4)CC3)cn(C3CCCC3)c(=O)c21 | inactive | 
O=C(c1ccco1)N1CCN(C(=O)c2ccc(COc3ccc(F)cc3)o2)CC1 | inactive | 
Cc1cc(NC(=O)c2ccc(F)cc2)ccc1NC(=O)c1ccco1 | inactive | 
CCOc1ccc(S(=O)(=O)N2CCC(c3ccccc3)CC2)cc1C(=O)O | inactive | 
COc1cc2c(cc1OC)CC(=O)N(CCCN(C)C[C@H]1Cc3cc(OC)c(OC)cc31)CC2 | inactive | 
CN1/C(=c2/s/c(=C3/C(=O)N(c4ccccc4)NC3=Nc3ccccc3)n(C)c2=O)C(C)(C)c2ccccc21 | 11.7 µM (active) | 
O=C(COc1nsnc1N1CCOCC1)Nc1ccccc1Cl | inactive | 
CCOC(=O)CC(=O)CSc1nc(-c2ccccc2)cc(-c2ccc(Cl)cc2)c1C#N | 7.38 µM (active) | 
CCCN(CC(=O)Nc1ccc(C(N)=O)cc1)CC(=O)Nc1ccccc1C | inactive | 
Cc1ccccc1-c1n[nH]c(=S)n1C |  | 19.3% [at 5.75 µM]
Cc1ccc(-c2csc(NC(=O)c3cnccn3)n2)cc1C | inactive | 
CC(=O)Nc1ccc(NC(=O)CSc2nnnn2C2CCCCC2)cc1 | inactive | 
CC(NC(=O)COc1cccnc1[N+](=O)[O-])c1ccc(Cl)cc1Cl (stereo unspecified) | inactive | 

SMILES | Potency | activity change, negative = inhibition
Cc1ccc(-c2nnc(C)c(N3CC(C)OC(C)C3)n2)cc1 (stereo unspecified) | inactive | 
O=C(/C=C/c1cccs1)c1cc(Cl)ccc1OC(=O)N1CCOCC1 | 8.28 µM (active) | 
CCn1c(Cc2ccc(OC)cc2)nnc1SCC(=O)Nc1ccc(N2CCOCC2)cc1 | inactive | 
CC(=O)c1cccc(NC(=O)C2COc3ccccc3O2)c1 (stereo unspecified) | 2.62 µM (active) | 
COc1ccc(NC(=O)CCC(=O)Nc2nnc(C3CCCCC3)s2)cc1 | inactive | 
O=C(Nc1c2c(nn1-c1ccccc1)CS(=O)(=O)C2)C1CCCC1 | inactive | 
CCCCOP(=O)(c1ccc(N(C)C)cc1)C(O)c1cc(OC)ccc1OC (stereo unspecified) | inactive | 
O=C(NNC(=O)C1CCC1)c1ccccc1 | inactive | 
COc1ccc2oc(=O)c(C(=O)N3CCCc4ccccc43)cc2c1 | inactive | 
COCCCn1c(SCC(=O)NC2CCCC2)nnc1-c1ccccc1 | inactive | 
Cc1noc(C)c1CCC(=O)O | inactive | 
COc1ccc([C@H]2CC(=O)C=C(c3ccc(OC(F)(F)F)cc3)C2)cc1OC | 11.7 µM (active) | 
COc1ccc(NC(=O)CC2COc3ccccc3O2)c(OC)c1 (stereo unspecified) | inactive | 
O=C(Cc1ccc(Br)cc1)NCCN1CCOCC1 | inactive | 
CC(C)CN(C(=O)c1ccc2c(c1)OCO2)C1CCS(=O)(=O)C1 (stereo unspecified) | inactive | 
Cc1ccc(S(=O)(=O)NCCCn2ccnc2)cc1C(=O)NC(C)C | inactive | 
CN(C)NC(=O)c1csnc1-c1c(Cl)cccc1Cl | inactive | 
Cc1ccc(F)cc1NC(=O)N1CCCN(c2ccc(C(F)(F)F)cn2)CC1 | inactive | 
C=CCn1c(N)c(C(=O)OCC(C)C)c2nc3ccccc3nc21 | inactive | 
CCSc1nc2c(c(=O)[nH]1)C(c1cccnc1)C(C(=O)OC(C)C)=C(C)N2 (stereo unspecified) | 1.31 µM (active) | 
CC1(C)CC(=O)C=C(N2CCCC2)C1 | inactive | 
O=C(c1ccco1)N1CCN(C(=O)C2CC(c3ccc(F)cc3)=NO2)CC1 (stereo unspecified) | 7.38 µM (active) | 

SMILES | Potency | activity change, negative = inhibition
Clc1cc(NC2CCCCC2)ncn1 | inactive | 
CC(C)(C)C(=O)NC1CC2CCCC(C1)N2C(=O)Nc1ccccc1F (stereo unspecified) | inactive | 
COc1ccc(-c2cc(C(=O)NCCCN3CCOCC3)no2)cc1 | inactive | 
Clc1ccc(Cn2ncc3c(NCc4cccnc4)ncnc32)cc1 | inactive | 
O=C(NCCc1c[nH]c2ccc(Cl)cc12)c1ccc([N+](=O)[O-])cc1 | inactive | 
N#Cc1c(-c2ccccc2)cc(-c2ccccc2)nc1SCC(=O)O | inactive | 
Cn1c2ccccc2c(=O)c2c(O)cccc21 | inactive | 
O=C(C1CCC1)N1CCN(c2ccccc2)CC1 | inactive | 
COc1ccc(-c2cc(-c3ccc(N)cc3)nc(N)c2C#N)cc1OC | inactive | 
CC1CCc2[nH]c3ccc(C(=O)N(C)CC(=O)Nc4cccc(F)c4)cc3c2C1 (stereo unspecified) | inactive | 
O=C(NNc1c2ccccc2nc2ccccc12)c1cc2ccccc2cc1O | 3.7 µM (active) | 
[2H]C(CCOS(N)(=O)=O)c1ccccc1 (stereo unspecified) | inactive | 
COc1cc(C(=O)NCc2cc3cc(Cl)ccc3n2C)cc(OC)c1OC | inactive | 
Cc1ccc(-c2csc(NC(=O)C3=COCCO3)n2)cc1C | 6.57 µM (active) | 
COc1ccc(C(=O)NC2CC2)cc1OC1CCN(Cc2ccc(SC)cc2)CC1 | inactive | 
Cc1ccc(S(=O)(=O)NC(=O)c2cccc(C)c2)cc1 | inactive | 
CCn1c(SCC(=O)c2ccc3ccccc3c2)nnc1-c1cccs1 | inactive | 
COCCN1C(=O)N(c2ccc(Cl)cc2)C(=O)C1CC(=O)Nc1cc(OC)cc(OC)c1 (stereo unspecified) | inactive | 
